Measurements from PMC11024108.

molecular target: Malate dehydrogenase, mitochondrial (UniProt P40926); assay: cross-link between two proteins; cross-linking mass spectrometry

Sequence of Peptidyl-prolyl cis-trans isomerase F, mitochondrial, P30405 (P30405 whole entry): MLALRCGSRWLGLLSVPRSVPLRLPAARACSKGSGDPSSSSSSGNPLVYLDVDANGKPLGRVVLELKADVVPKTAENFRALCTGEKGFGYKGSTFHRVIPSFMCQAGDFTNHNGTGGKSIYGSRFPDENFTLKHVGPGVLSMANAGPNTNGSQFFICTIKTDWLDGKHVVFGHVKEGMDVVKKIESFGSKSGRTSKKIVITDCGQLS
Sequence of Succinate dehydrogenase [ubiquinone] flavoprotein subunit, mitochondrial, P31040 (P31040 whole entry): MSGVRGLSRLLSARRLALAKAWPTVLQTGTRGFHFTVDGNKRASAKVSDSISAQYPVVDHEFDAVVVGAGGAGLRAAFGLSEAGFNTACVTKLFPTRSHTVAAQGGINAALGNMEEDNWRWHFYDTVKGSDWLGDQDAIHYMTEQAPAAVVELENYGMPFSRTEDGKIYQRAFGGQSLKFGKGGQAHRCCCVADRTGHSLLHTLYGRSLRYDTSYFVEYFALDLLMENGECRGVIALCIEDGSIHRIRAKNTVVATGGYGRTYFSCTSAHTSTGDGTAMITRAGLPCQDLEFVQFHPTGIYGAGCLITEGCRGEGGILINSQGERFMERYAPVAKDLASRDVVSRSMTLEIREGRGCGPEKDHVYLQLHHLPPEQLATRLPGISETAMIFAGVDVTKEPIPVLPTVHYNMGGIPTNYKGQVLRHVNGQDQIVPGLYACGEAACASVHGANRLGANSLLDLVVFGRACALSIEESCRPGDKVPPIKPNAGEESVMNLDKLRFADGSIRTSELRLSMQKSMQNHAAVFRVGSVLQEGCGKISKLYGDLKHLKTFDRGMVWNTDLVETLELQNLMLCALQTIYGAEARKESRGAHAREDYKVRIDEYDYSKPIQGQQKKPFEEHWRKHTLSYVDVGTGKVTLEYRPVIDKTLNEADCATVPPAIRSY

Listed as a hit, yes:
Aldehyde dehydrogenase, mitochondrial, P05091
Dihydrolipoyl dehydrogenase, mitochondrial, P09622
Succinate dehydrogenase [ubiquinone] flavoprotein subunit, mitochondrial, P31040
Peptidyl-prolyl cis-trans isomerase F, mitochondrial, P30405
Aldehyde dehydrogenase family 1 member B1, mitochondrial, P30837
Glutathione reductase, mitochondrial, P00390
